This is a sample that favours compounds with a hit; in the whole collection about 3.9% have one here.
MITF act – increases MITF-driven TRPM1 promoter luciferase signal; activation, % at 12.5 µM; 300,000 tested, 0.75% active; SK-MEL-5 TRPM1-promoter luciferase, 24 h; % of positive control, neutral wells = 0;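 active = mean activation of at least 80% with every replicate also reaching 80%; inconclusive = mean reaches 80% but some replicate falls short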
esBAF inh – inhibitors of esBAF chromatin remodeling in mouse ES cells; reporter increase, % at 12.5 µM; AID 602393; Bmi1-luciferase knock-in reporter, 24 h; 100% = twice the neutral-well signal; 350,000 tested, 2% active; in the data active = activation above about 40%; inconclusive = no clear call, values can overlap the other calls;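 note: a rise in the Bmi1 reporter signal indicates esBAF inhibition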
HSF1 inhib – HSF1 inhibition; activity change, negative = inhibition, % at 7.5 µM (by protocol); NIH3T3-HGL HSE-luciferase, MG132-induced, luminescence 8 h; stronger effect = lower value; 300,000 tested, 0.77% active;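 active = more than half of replicate wells show activity change below -50%, luminescence cut by over half; inconclusive = some wells, but at most half, below -50%; inactive = no replicate well below -50%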;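 note: luciferase reports HSF-1 transcriptional activity via heat shock element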
Wnt act – activates Wnt/beta-catenin signaling in a reporter cell assay; 300,000 tested, 1.2% active; activation, % at 9.35 µM; activator, plate reader; in the data active = activation above about 30%, passing the limit was not always enough; inconclusive = no clear call, values can overlap the other calls
HSF1 activator – increases HSF-1 driven luciferase reporter signal. NIH3T3-HGL HSF-1 luciferase reporter, MG132, 8 h; 100% = twice DMSO control signal. activation, % at 9 µM. 300,000 tested, 1.7% active. AID 504408;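 active = mean replicate activation of at least 50% with a set share of replicates each reaching 50%; inconclusive = only one of those two conditions met; inactive = mean below 50% and too few replicates reaching it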
Hits are given with their value.

Screening CCC(=O)NC(=S)Nc1ccc(NC(=O)COc2ccc(Cl)cc2Cl)cc1 returned MITF act inactive, esBAF inh inactive, HSF1 inhib inactive, Wnt act inactive and HSF1 activator 52.7.
`Cc1ccnc(NC(=O)COc2ccc(Cl)cc2)n1` gave MITF act inconclusive, esBAF inh inactive, HSF1 inhib inactive, Wnt act inactive and HSF1 activator inactive.
For O=C(O)C1C2C=CC(C2)C1C(=O)Nc1ccc2c(c1)OCCO2 (stereo unspecified) the results were esBAF inh inactive, HSF1 inhib -57 and HSF1 activator inactive.
`COc1cccc(OCc2nc3ccccc3c(=O)n2N)c1` gave MITF act inactive, esBAF inh 46.6, HSF1 inhib inactive, Wnt act inactive and HSF1 activator inactive.
C[C@@H]1CN([C@H](C)CO)C(=O)Cc2cc(NC(=O)Nc3ccccc3)ccc2O[C@@H]1CN(C)C(=O)Nc1ccc(C(F)(F)F)cc1 was read as esBAF inh inactive.
COc1ccccc1C(=O)NCCCNC(=O)c1ccccn1 was read as MITF act inactive, esBAF inh inactive, HSF1 inhib inactive, Wnt act inactive and HSF1 activator 79.4.
COCC(=O)N(C)C[C@H]1Oc2cc(-c3ccc(C#N)cc3)ccc2S(=O)(=O)N([C@H](C)CO)C[C@H]1C was read as esBAF inh inactive.
For Cc1cc(Cl)c2oc(C(=O)N(C)C3CCOC3)c(C)c2c1 (stereo unspecified) the results were MITF act inactive, esBAF inh 42, HSF1 inhib inactive, Wnt act inactive and HSF1 activator inactive.
`Cc1ccc(C(=O)Nc2sc3c(c2C(=O)NCc2ccco2)CCCC3)cc1` gave MITF act inactive, HSF1 inhib inactive, Wnt act inactive and HSF1 activator inactive.
COc1ccc(OCc2cnc(Cl)s2)cc1 was read as MITF act inactive, esBAF inh inactive, HSF1 inhib inactive, Wnt act inactive and HSF1 activator inactive.
Screening COc1ccc(S(=O)(=O)Nc2cccc(S(=O)(=O)N3CCCCCC3)c2)cc1 returned MITF act inactive, HSF1 inhib inactive, Wnt act inactive and HSF1 activator inactive.
Screening CC(C)NC(=O)Nc1ccc2c(c1)C(=O)N([C@H](C)CO)C[C@H](C)[C@@H](CN(C)C(=O)Nc1cccc3ccccc13)OCCCC[C@H](C)O2 returned esBAF inh inactive.
`Cc1c(C(=O)N(Cc2ccncc2)CC2CCCO2)oc2c(F)cccc12` (stereo unspecified) gave MITF act inactive, esBAF inh inactive, HSF1 inhib inactive, Wnt act inactive and HSF1 activator 53.
Screening Cc1ccc(/C=N/c2sc3c(c2C#N)CCCCC3)o1 returned MITF act inactive, esBAF inh inactive, HSF1 inhib inactive and HSF1 activator inactive.
For COCC(=O)N(C)C[C@H]1Oc2ncc(C#Cc3ccccc3)cc2C(=O)N([C@@H](C)CO)C[C@H]1C the results were esBAF inh inactive.
Screening COc1cccc(N/C=C/C(=O)c2ccc(Cl)cc2)c1 returned MITF act inactive, esBAF inh inactive, HSF1 inhib inactive, Wnt act inactive and HSF1 activator inactive.
COc1ccc(Cl)cc1S(=O)(=O)N1CCC(C(=O)NCCc2ccccc2)CC1 was read as esBAF inh inactive, HSF1 inhib -79, Wnt act inactive and HSF1 activator inactive.
`Cc1ccc2c(c1)c1c(n2CC(O)CN2CCOCC2)CCCC1` (stereo unspecified) gave HSF1 inhib -69.7 and HSF1 activator inactive.
Screening CCCNC(=O)N1C[C@H](C)[C@H](OC)CN(C)C(=O)c2ccc(NS(=O)(=O)CC(F)(F)F)cc2OC[C@@H]1C returned esBAF inh inactive.
For O=C(C[C@H]1CC[C@@H]2[C@H](COC[C@@H](O)CN2Cc2ccccc2F)O1)N[C@H]1CCN(Cc2ccccc2)C1 the results were esBAF inh inactive.
Screening COc1cccc(C(=O)COC(=O)C(C)N2C(=O)C3C4C=CC(C4)C3C2=O)c1 (stereo unspecified) returned MITF act inactive, esBAF inh inactive, HSF1 inhib inactive and HSF1 activator 57.2.
O=C(c1ccco1)c1coc2c1cc(O)c1ccccc12 was read as MITF act inactive, HSF1 inhib inactive, Wnt act inactive and HSF1 activator 68.
`O=[N+]([O-])c1ccc(-c2cnc(SCc3ccccc3Cl)[nH]2)cc1` gave MITF act inactive, HSF1 inhib inactive and HSF1 activator 56.
`Oc1c(C(Nc2cccc(C(F)(F)F)c2)c2ccncc2)ccc2cccnc12` (stereo unspecified) gave MITF act inactive, HSF1 inhib inactive, Wnt act 53 and HSF1 activator inactive.
`CCC(=O)Nc1cc2nn(-c3ccc(C)cc3)nc2cc1C` gave MITF act inactive, esBAF inh inactive, HSF1 inhib -62, Wnt act inactive and HSF1 activator inactive.
`CCCNC(=O)N[C@@H]1CC[C@@H](CCn2cc(C3CC3)nn2)O[C@H]1CO` gave esBAF inh inactive.
O=C(O)c1ccccc1OC(C(=O)Nc1cc(Cl)cc(Cl)c1)c1ccccc1 (stereo unspecified) was read as MITF act inactive, esBAF inh inactive, HSF1 inhib inactive, Wnt act inactive and HSF1 activator 58.
For O=C(Nc1ccc2c(c1)OCO2)N[C@H]1CC[C@H](CC(=O)N2CCN(c3ccccc3)CC2)O[C@@H]1CO the results were esBAF inh inactive.
Screening O=C1/C(=C/c2ccc(N3CCCC3)cc2)NC(=S)N1C1CC1 returned MITF act inactive and esBAF inh 48.
For O=C([C@@H]1[C@@H](CO)[C@@H]2Cn3c(ccc(C4=CCCC4)c3=O)[C@H]1N2C(=O)c1ccccc1)N1CCOCC1 the results were esBAF inh inactive.
`COc1ccc(S(=O)(=O)Nc2cccc3c2O[C@H](CN(C)C(=O)Nc2cccc4ccccc24)[C@H](C)CN([C@H](C)CO)C3=O)cc1` gave esBAF inh inactive.
Screening C=CCn1c(C)cc(C(=O)COc2ncnc3sccc23)c1C returned MITF act inactive, esBAF inh inactive, HSF1 inhib inactive, Wnt act inactive and HSF1 activator inactive.
`CN(C)c1nc(NC(C)(C)C)nc(SCC(=O)Nc2ccccc2)n1` gave MITF act inactive, HSF1 inhib inactive, Wnt act inactive and HSF1 activator 66.
For S=C(c1ccc(-c2cc(Cl)ccc2Cl)o1)N1CCCCC1 the results were MITF act inactive, HSF1 inhib inactive and HSF1 activator inactive.
For CC(C)c1nc(-c2ccc([N+](=O)[O-])cc2)cs1 the results were MITF act inactive, esBAF inh 55, HSF1 inhib inactive and HSF1 activator inactive.
Screening COc1ccc(C2CC(c3c(O)cc(C)oc3=O)=NCCS2)c(OC)c1 (stereo unspecified) returned MITF act inactive, esBAF inh inactive and Wnt act inactive.
`Cc1cccc2cc3c(nc12)SC(=NCC1CCCO1)N(Cc1ccco1)C3` (stereo unspecified) gave MITF act inactive, HSF1 inhib inactive and HSF1 activator 190.

From PubChem
